Experimental findings from PubChem BioAssay AID504845 (National Center for Advancing Translational Sciences (NCATS), 2011) are described below.

Values joined by “and” are separate entries in the source; they are usually repeats but may differ in a detail not shown here. Equal entries are not always repeated. Out of some 390,000 compounds screened, about 150 (0.038%) were called active. Entries that show only a call come without a potency. About 3% were inconclusive and are not listed. Calls follow the shape of the dose curve; as a rule, active = well fitted inhibition curve with a large enough effect; inconclusive = small, poorly fitted or top-dose-only effect; inactive = no such curve, though single readings can be large or run the other way. The full list was thinned out, with actives kept by preference. Some compounds were tested as several samples or in several runs, with calls that do not always agree.
Potency is read from the fitted curve at half-maximal effect.

For this test, the target named is Regulator of G-protein signaling 4 (Homo sapiens) (UniProt P49798). As to the kind of experiment: Inhibitors of Regulator of G Protein Signaling (RGS) 4: qHTS. Also: nearly all actives have a fitted effect of over 75% in size. As to conditions: Transcreener GDP fluorescence polarization, RGS4-accelerated GTP hydrolysis; series mostly up to 56.9 µM. The source says: G-protein-coupled receptors (GPCRs) are well-established targets for drug discovery and development. Members of the "regulator of G-protein signaling" (RGS)-protein superfamily have recently emerged as critical modulators of specific GPCR signaling pathways. […] Combining specific RGS domain inhibitors with existing GPCR agonists should potentiate cellular responses and could also increase the specificity of action of existing therapeutics. Small molecule modulators of RGS domain activity should also have clinical utility in inhibiting or potentiating the actions of endogenous GPCR agonists. In particular, the diversity of RGS proteins with highly localized and dynamically regulated distributions in the human brain makes this family of proteins attractive targets for pharmacotherapy of central nervous system (CNS) disorders such as Parkinson's disease, schizophrenia, and anxiety.
Regulator of G-protein signaling 4 (Homo sapiens), sequence (P49798 whole entry, looked up, the tested form may be a part): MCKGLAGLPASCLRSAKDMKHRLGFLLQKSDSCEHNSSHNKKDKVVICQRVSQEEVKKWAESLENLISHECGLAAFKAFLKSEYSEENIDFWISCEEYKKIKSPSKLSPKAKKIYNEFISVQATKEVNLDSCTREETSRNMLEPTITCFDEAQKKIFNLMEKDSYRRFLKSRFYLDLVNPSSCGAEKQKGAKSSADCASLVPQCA
This assay was used to screen the NIH Molecular Libraries Small Molecule Repository (MLSMR) in order to identify a small molecule that inhibits RGS4.
NIH Chemical Genomics Center [NCGC]
NIH Molecular Libraries Probe Centers Network [MLPCN]
Assay Submitter (PI): David Siderovski, University of North Carolina Chapel Hill (School of Medicine)
Two microliters of 500nM (2x working concentration) is dispensed into black medium-binding solid-bottom Kalypsys plates. Then with the Kalypsys pintool 23nl of control and compounds are transferred; the control compound is […] CCG-4986 (working concentration). […] An initial fluorescent polarization read (620 nm/688 nm) is performed on the Envision before the plate is incubated for 90 minutes at 30 deg C at a relative humidity of 80%. The plate is once more centrifuged at 1000 RPM for 15 seconds and another Envision fluorescent polarization (620 nm/688 nm) read is carried out.
A general note: Quantitative high-throughput screening tests each substance at several concentrations.
Take `CC(=O)c1c(O)c(C)c(O)c(Cc2c(O)c3c(c(C(=O)/C=C/c4ccccc4)c2O)OC(C)(C)C=C3)c1O`: the Potency entry is “inactive and 10.6 µM (active)”.

Take `CC(=O)OC1C([N+]2(C)CCCCC2)C[C@H]2C3CC[C@H]4C[C@H](OC(C)=O)C([N+]5(C)CCCCC5)CC4(C)C3CCC12C` (stereo partly drawn): the Potency entry was “inactive”.

For the compound `CCCN(C/C=C/I)C1CCc2ccc(O)cc2C1` (stereo not drawn), the Potency result is “inactive”.
